About 2,000 (36%) of roughly 5,500 compounds were called active. Another 18% or so got no clear call; they are omitted. Cut-off read from the data, not from the text of the source: active = normalized growth mostly below about 0.91 (no sharp cut-off); inconclusive = no clear call, values can overlap the other calls; inactive = mostly above about 0.92. The list shows a part of the results.
Test: chemical genetic growth profiling, strain panel (AID 1159580);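 note: tested at 20 µM; growth read once vehicle control cultures reached saturation at 30 °C; 1 = growth at the plate median or of vehicle wells; lower values mean less growth of the strain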
Conditions: growth OD
[1] = S. cerevisiae deletion strains, locus YHR030C, strain SLT2, stronger effect = lower value

Measured: normalized growth

O=C(O)C1=C(CSc2nnnn2CS(=O)(=O)O)CS[C@@H]2C(NC(=O)[C@H](O)c3ccccc3)C(=O)N12 (stereo partly drawn)
inactive: S. cerevisiae deletion strains, locus YAL021C, strain ccr4, stronger effect = lower value 0.955 | S. cerevisiae deletion strains, locus YAL026C, strain drs2, stronger effect = lower value 0.965 | S. cerevisiae deletion strains, locus YAL030W, strain snc1, stronger effect = lower value 0.993 | S. cerevisiae deletion strains, locus YBL061C, strain skt5, stronger effect = lower value 0.989 | S. cerevisiae deletion strains, locus YBR009C, strain hhf1, stronger effect = lower value 0.993 | S. cerevisiae deletion strains, locus YBR023C, strain chs3, stronger effect = lower value 0.988 | S. cerevisiae deletion strains, locus YBR171W, strain sec66, stronger effect = lower value 0.978 | S. cerevisiae deletion strains, locus YBR231C, strain swc5, stronger effect = lower value 0.987 | S. cerevisiae deletion strains, locus YBR279W, strain paf1, stronger effect = lower value 0.99 | S. cerevisiae deletion strains, locus YCL011C, strain gbp2, stronger effect = lower value 0.963 | S. cerevisiae deletion strains, locus YCL016C, strain dcc1, stronger effect = lower value 0.987 | S. cerevisiae deletion strains, locus YCL061C, strain MRC1, stronger effect = lower value 0.971 | S. cerevisiae deletion strains, locus YCL069W, strain vba3, stronger effect = lower value 0.978 | S. cerevisiae deletion strains, locus YCR088W, strain abp1, stronger effect = lower value 0.968 | S. cerevisiae deletion strains, locus YDL005C, strain med2, stronger effect = lower value 0.98 | S. cerevisiae deletion strains, locus YDL040C, strain nat1, stronger effect = lower value 0.989 | S. cerevisiae deletion strains, locus YDR001C, strain nth1, stronger effect = lower value 0.978 | S. cerevisiae deletion strains, locus YDR069C, strain doa4, stronger effect = lower value 0.982 | S. cerevisiae deletion strains, locus YDR137W, strain rgp1, stronger effect = lower value 0.928 | S. cerevisiae deletion strains, locus YDR159W, strain sac3, stronger effect = lower value 0.966 | S. cerevisiae deletion strains, locus YDR195W, strain ref2 0.971 | S. cerevisiae deletion strains, locus YDR297W, strain sur2, stronger effect = lower value 0.985 | S. cerevisiae deletion strains, locus YDR334W, strain swr1, stronger effect = lower value 0.95 | S. cerevisiae deletion strains, locus YDR335W, strain msn5, stronger effect = lower value 0.963 | S. cerevisiae deletion strains, locus YDR392W, strain spt3, stronger effect = lower value 0.956 | S. cerevisiae deletion strains, locus YEL003W, strain gim4, stronger effect = lower value 0.969 | S. cerevisiae deletion strains, locus YEL037C, strain rad23, stronger effect = lower value 0.963 | S. cerevisiae deletion strains, locus YEL061C, strain CIN8 (second series), stronger effect = lower value 0.972 | S. cerevisiae deletion strains, locus YER015W, strain faa2, stronger effect = lower value 0.986 | S. cerevisiae deletion strains, locus YER016W, strain bim1, stronger effect = lower value 0.978 | S. cerevisiae deletion strains, locus YER111C, strain swi4, stronger effect = lower value 0.981 | S. cerevisiae deletion strains, locus YER155C, strain BEM2 (second series), stronger effect = lower value 0.989 | S. cerevisiae deletion strains, locus YFR010W, strain ubp6, stronger effect = lower value 0.964 | S. cerevisiae deletion strains, locus YGL167C, strain pmr1, stronger effect = lower value 0.987 | S. cerevisiae deletion strains, locus YGL173C, strain kem1, stronger effect = lower value 0.983 | S. cerevisiae deletion strains, locus YGL227W, strain vid30, stronger effect = lower value 0.994 | S. cerevisiae deletion strains, locus YGL240W, strain doc1, stronger effect = lower value 1.01 | S. cerevisiae deletion strains, locus YGL253W, strain hxk2, stronger effect = lower value 0.991 | S. cerevisiae deletion strains, locus YHR013C, strain ard1, stronger effect = lower value 0.963 | S. cerevisiae deletion strains, locus YHR027C, strain rpn1, stronger effect = lower value 0.975 | [1] 1 | S. cerevisiae deletion strains, locus YHR079C, strain IRE1, stronger effect = lower value 1.03 | S. cerevisiae deletion strains, locus YHR142W, strain chs7, stronger effect = lower value 0.948 | S. cerevisiae deletion strains, locus YJL092W, strain hpr5, stronger effect = lower value 0.97 | S. cerevisiae deletion strains, locus YJL095W, strain BCK1 (second series), stronger effect = lower value 0.994 | S. cerevisiae deletion strains, locus YJL095W, strain BCK1, stronger effect = lower value 1.01 | S. cerevisiae deletion strains, locus YJL115W, strain asf1, stronger effect = lower value 0.968 | S. cerevisiae deletion strains, locus YJL129C, strain trk1, stronger effect = lower value 0.961 | S. cerevisiae deletion strains, locus YJL154C, strain vps35, stronger effect = lower value 0.989 | S. cerevisiae deletion strains, locus YJL164C, strain tpk1, stronger effect = lower value 0.982 | S. cerevisiae deletion strains, locus YJL166W, strain qcr8, stronger effect = lower value 0.99 | S. cerevisiae deletion strains, locus YJL187C, strain SWE1, stronger effect = lower value 0.991 | S. cerevisiae deletion strains, locus YJR066W, strain TOR1, stronger effect = lower value 0.945 | S. cerevisiae deletion strains, locus YKL160W, strain elf1, stronger effect = lower value 0.974 | S. cerevisiae deletion strains, locus YKR026C, strain gcn3, stronger effect = lower value 0.972 | S. cerevisiae deletion strains, locus YKR091W, strain srl3, stronger effect = lower value 0.989 | S. cerevisiae deletion strains, locus YLL001W, strain dnm1, stronger effect = lower value 0.965 | S. cerevisiae deletion strains, locus YLL026W, stronger effect = lower value 0.991 | S. cerevisiae deletion strains, locus YLL041C, strain sdh2, stronger effect = lower value 0.982 | S. cerevisiae deletion strains, locus YLR027C, strain aat2, stronger effect = lower value 0.984 | S. cerevisiae deletion strains, locus YLR113W, strain HOG1, stronger effect = lower value 1.04 | S. cerevisiae deletion strains, locus YLR221C, strain rsa3, stronger effect = lower value 0.975 | S. cerevisiae deletion strains, locus YLR258W, strain gsy2, stronger effect = lower value 0.995 | S. cerevisiae deletion strains, locus YLR262C, strain YPT6 (second series), stronger effect = lower value 0.98 | S. cerevisiae deletion strains, locus YLR320W, strain mms22, stronger effect = lower value 0.995 | S. cerevisiae deletion strains, locus YLR342W, strain FKS1, stronger effect = lower value 0.982 | S. cerevisiae deletion strains, locus YLR357W, strain rsc2, stronger effect = lower value 1 | S. cerevisiae deletion strains, locus YLR370C, strain arc18, stronger effect = lower value 0.971 | S. cerevisiae deletion strains, locus YLR384C, strain iki3, stronger effect = lower value 0.987 | S. cerevisiae deletion strains, locus YML120C, strain ndi1, stronger effect = lower value 0.958 | S. cerevisiae deletion strains, locus YMR058W, strain fet3, stronger effect = lower value 0.97 | S. cerevisiae deletion strains, locus YMR125W, strain sto1, stronger effect = lower value 0.993 | S. cerevisiae deletion strains, locus YMR129W, stronger effect = lower value 0.975 | S. cerevisiae deletion strains, locus YMR205C, strain PFK2, stronger effect = lower value 1.01 | S. cerevisiae deletion strains, locus YMR231W, strain pep5, stronger effect = lower value 0.984 | S. cerevisiae deletion strains, locus YNL071W, strain lat1, stronger effect = lower value 0.992 | S. cerevisiae deletion strains, locus YNL183C, strain NPR1, stronger effect = lower value 0.952 | S. cerevisiae deletion strains, locus YNL209W, strain ssb2, stronger effect = lower value 0.982 | S. cerevisiae deletion strains, locus YNL248C, strain rpa49, stronger effect = lower value 0.947 | S. cerevisiae deletion strains, locus YNL322C, strain KRE1 (second series), stronger effect = lower value 0.977 | S. cerevisiae deletion strains, locus YNR049C, strain mso1, stronger effect = lower value 0.983 | S. cerevisiae deletion strains, locus YOR001W, strain rrp6, stronger effect = lower value 0.942 | S. cerevisiae deletion strains, locus YOR070C, strain gyp1, stronger effect = lower value 0.993 | S. cerevisiae deletion strains, locus YOR080W, strain dia2, stronger effect = lower value 0.981 | S. cerevisiae deletion strains, locus YOR083W, strain WHI5, stronger effect = lower value 0.972 | S. cerevisiae deletion strains, locus YOR106W, strain vam3, stronger effect = lower value 0.971 | S. cerevisiae deletion strains, locus YOR231W, strain MKK1, stronger effect = lower value 1.01 | S. cerevisiae deletion strains, locus YOR265W, strain rbl2, stronger effect = lower value 0.991 | S. cerevisiae deletion strains, locus YOR270C, strain vph1, stronger effect = lower value 0.964 | S. cerevisiae deletion strains, locus YOR290C, strain snf2, stronger effect = lower value 0.979 | S. cerevisiae deletion strains, locus YPL051W, strain arl3, stronger effect = lower value 0.998 | S. cerevisiae deletion strains, locus YPL078C, strain atp4, stronger effect = lower value 0.966 | S. cerevisiae deletion strains, locus YPL106C, strain sse1, stronger effect = lower value 0.961 | S. cerevisiae deletion strains, locus YPL240C, strain hsp82, stronger effect = lower value 0.971 | S. cerevisiae deletion strains, locus YPL256C, strain CLN2, stronger effect = lower value 1.04

Cc1c(C)c(C)c(S(=O)(=O)Nc2ccccc2N)c(C)c1C
inactive: S. cerevisiae deletion strains, locus YAL013W, strain DEP1, stronger effect = lower value 1.01 | S. cerevisiae deletion strains, locus YBR229C, strain ROT2, stronger effect = lower value 0.993 | S. cerevisiae deletion strains, locus YDL101C, strain DUN1, stronger effect = lower value 1.04 | S. cerevisiae deletion strains, locus YDR150W, strain NUM1, stronger effect = lower value 1.02 | S. cerevisiae deletion strains, locus YEL061C, strain CIN8, stronger effect = lower value 0.959 | S. cerevisiae deletion strains, locus YGR078C, strain PAC10, stronger effect = lower value 1.01 | [1] 1.01 | S. cerevisiae deletion strains, locus YHR087W, strain rtc3, stronger effect = lower value 0.989 | S. cerevisiae deletion strains, locus YJR043C, strain POL32, stronger effect = lower value 1.03 | S. cerevisiae deletion strains, locus YJR075W, strain HOC1, stronger effect = lower value 1.01 | S. cerevisiae deletion strains, locus YKL190W, strain CNB1, stronger effect = lower value 0.994 | S. cerevisiae deletion strains, locus YLR039C, strain RIC1, stronger effect = lower value 0.988 | S. cerevisiae deletion strains, locus YLR058C, strain SHM2 (second series), stronger effect = lower value 0.975 | S. cerevisiae deletion strains, locus YLR085C, strain ARP6, stronger effect = lower value 0.988 | S. cerevisiae deletion strains, locus YLR262C, strain YPT6, stronger effect = lower value 0.981 | S. cerevisiae deletion strains, locus YML094W, strain GIM5, stronger effect = lower value 1 | S. cerevisiae deletion strains, locus YMR219W, strain ESC1, stronger effect = lower value 0.999 | S. cerevisiae deletion strains, locus YMR263W, strain SAP30, stronger effect = lower value 1.01 | S. cerevisiae deletion strains, locus YNL128W, strain TEP1, stronger effect = lower value 0.978 | S. cerevisiae deletion strains, locus YNL153C, strain GIM3, stronger effect = lower value 1.04 | S. cerevisiae deletion strains, locus YNL298W, strain CLA4 (second series), stronger effect = lower value 0.982 | S. cerevisiae deletion strains, locus YNL322C, strain KRE1, stronger effect = lower value 0.996 | S. cerevisiae deletion strains, locus YNR030W, strain Alg12, stronger effect = lower value 0.966 | S. cerevisiae deletion strains, locus YOL006C, strain TOP1, stronger effect = lower value 1.02 | S. cerevisiae deletion strains, locus YPL055C, strain LGE1, stronger effect = lower value 0.991 | S. cerevisiae deletion strains, locus YPL241C, strain CIN2, stronger effect = lower value 0.974 | S. cerevisiae deletion strains, locus YPR135W, strain CTF4, stronger effect = lower value 1.06 | S. cerevisiae strains, strain wild type, stronger effect = lower value 0.975

From PubChem BioAssay AID1159580 (chemical genetic matrix, 2015)
